In the supplement of paper PMC10849652:
The full data set covers some 7,900 targets. This sample favours those with a hit. About 0.6% of all pairs of compound and target were hits.

compound: Cc1ccc(C(=O)N(CCCN)[C@@H](c2nc3cc(Cl)ccc3c(=O)n2Cc2ccccc2)C(C)C)cc1 [ispinesib]; assay: log2 fold change, soluble protein after heating vs DMSO (PISA); higher = thermal stabilisation; K562 cells, 10 uM, 30 min; active = over 0.2 and 3.5 SD of the protein, either way, in both replicates (recomputed)
In short: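 For each measurement, 10 μM compound was applied for 30 min to K562 cells at 2×10^6 cells/mL. Aliquots were heated for 3 min across 48°C-58°C, pooled, and extracted in PBS with 0.5% NP-40 at 4°C; the supernatant after 21,000xg for 90 min was soluble protein. This was quantified by TMTpro 16plex LC-MS/MS with channel sums equalised, and thermal stability was reported relative to control samples from duplicates, on a log2 fold-change scale.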

Sequence of UniProt Q13733 (Q13733 whole entry, looked up): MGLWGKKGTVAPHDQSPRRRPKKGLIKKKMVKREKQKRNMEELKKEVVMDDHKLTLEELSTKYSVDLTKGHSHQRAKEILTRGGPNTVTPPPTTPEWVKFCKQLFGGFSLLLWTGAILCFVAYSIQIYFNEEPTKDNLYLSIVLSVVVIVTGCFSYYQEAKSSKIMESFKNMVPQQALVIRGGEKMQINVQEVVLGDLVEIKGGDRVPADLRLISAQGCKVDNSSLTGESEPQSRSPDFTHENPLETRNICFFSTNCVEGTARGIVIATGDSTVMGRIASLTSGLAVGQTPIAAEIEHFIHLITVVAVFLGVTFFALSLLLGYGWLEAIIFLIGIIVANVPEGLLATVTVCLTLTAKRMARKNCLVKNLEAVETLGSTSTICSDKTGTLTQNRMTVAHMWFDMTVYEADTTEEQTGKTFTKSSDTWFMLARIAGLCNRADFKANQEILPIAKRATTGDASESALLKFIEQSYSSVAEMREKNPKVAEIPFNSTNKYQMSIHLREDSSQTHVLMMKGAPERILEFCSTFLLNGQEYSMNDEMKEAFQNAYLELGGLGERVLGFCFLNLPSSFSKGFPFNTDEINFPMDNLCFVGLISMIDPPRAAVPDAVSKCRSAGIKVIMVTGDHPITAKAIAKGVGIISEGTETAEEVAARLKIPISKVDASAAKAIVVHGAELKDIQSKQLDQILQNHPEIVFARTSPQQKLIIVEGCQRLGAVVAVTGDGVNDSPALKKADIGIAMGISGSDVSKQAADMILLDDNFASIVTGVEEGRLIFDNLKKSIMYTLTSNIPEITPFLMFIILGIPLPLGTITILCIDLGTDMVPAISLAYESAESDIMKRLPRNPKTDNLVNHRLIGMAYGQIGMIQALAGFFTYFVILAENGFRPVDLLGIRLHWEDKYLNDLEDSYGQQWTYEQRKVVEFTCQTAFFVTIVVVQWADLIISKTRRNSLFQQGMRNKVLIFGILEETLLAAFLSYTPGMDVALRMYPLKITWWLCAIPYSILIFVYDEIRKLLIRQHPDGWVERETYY
Sequence of UniProt Q7L1Q6 (Q7L1Q6 whole entry, looked up): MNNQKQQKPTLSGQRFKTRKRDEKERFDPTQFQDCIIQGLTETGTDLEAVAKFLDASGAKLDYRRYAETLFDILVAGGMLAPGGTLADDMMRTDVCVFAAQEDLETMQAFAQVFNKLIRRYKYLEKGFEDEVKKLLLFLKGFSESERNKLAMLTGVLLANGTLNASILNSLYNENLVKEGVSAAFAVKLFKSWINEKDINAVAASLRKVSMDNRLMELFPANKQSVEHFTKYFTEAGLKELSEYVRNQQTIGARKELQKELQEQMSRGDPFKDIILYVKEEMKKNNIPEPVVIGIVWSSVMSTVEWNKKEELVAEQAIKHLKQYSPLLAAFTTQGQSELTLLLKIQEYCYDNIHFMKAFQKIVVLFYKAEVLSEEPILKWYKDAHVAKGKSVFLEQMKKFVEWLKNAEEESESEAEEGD
Sequence of UniProt P42330 (P42330 whole entry, looked up): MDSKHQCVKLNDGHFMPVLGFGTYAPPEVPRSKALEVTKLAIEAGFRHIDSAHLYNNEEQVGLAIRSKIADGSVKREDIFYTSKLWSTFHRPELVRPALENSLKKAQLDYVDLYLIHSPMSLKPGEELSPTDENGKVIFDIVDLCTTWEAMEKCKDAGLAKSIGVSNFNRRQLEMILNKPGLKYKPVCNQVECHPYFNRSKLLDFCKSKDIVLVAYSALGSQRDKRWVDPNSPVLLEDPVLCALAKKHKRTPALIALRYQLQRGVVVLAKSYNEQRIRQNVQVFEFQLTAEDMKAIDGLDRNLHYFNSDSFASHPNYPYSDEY
Sequence of UniProt Q92685 (Q92685 whole entry, looked up): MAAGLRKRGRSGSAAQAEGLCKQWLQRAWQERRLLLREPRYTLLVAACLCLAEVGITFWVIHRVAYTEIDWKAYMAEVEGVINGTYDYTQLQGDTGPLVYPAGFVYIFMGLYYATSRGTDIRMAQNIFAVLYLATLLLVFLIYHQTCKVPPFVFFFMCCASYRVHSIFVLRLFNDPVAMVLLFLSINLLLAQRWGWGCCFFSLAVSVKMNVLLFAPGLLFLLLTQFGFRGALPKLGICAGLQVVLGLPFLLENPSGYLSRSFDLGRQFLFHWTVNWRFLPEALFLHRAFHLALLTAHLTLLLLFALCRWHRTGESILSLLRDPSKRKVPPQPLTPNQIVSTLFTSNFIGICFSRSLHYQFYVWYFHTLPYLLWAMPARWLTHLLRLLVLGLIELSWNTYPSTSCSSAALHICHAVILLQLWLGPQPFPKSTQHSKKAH
Sequence of UniProt Q9BTE6 (Q9BTE6 whole entry, looked up): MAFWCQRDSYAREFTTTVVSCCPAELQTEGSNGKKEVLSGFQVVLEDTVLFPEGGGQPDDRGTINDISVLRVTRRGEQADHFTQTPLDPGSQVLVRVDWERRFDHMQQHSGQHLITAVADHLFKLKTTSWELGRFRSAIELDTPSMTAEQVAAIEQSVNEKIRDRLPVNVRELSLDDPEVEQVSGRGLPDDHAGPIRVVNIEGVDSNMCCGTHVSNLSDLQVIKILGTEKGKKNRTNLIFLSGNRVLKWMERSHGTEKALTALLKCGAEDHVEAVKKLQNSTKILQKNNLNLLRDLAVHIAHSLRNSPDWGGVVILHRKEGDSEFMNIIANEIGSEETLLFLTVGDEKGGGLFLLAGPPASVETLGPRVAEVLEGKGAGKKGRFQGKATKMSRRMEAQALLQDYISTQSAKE
Sequence of UniProt Q9UHQ4 (Q9UHQ4 whole entry, looked up): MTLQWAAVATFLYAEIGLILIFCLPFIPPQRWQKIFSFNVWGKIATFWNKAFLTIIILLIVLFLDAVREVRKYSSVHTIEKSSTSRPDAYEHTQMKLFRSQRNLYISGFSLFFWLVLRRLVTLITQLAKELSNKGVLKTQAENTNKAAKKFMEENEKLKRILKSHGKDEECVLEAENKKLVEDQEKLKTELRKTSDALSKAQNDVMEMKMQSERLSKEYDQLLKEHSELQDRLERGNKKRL
Sequence of UniProt Q15904 (Q15904 whole entry, looked up): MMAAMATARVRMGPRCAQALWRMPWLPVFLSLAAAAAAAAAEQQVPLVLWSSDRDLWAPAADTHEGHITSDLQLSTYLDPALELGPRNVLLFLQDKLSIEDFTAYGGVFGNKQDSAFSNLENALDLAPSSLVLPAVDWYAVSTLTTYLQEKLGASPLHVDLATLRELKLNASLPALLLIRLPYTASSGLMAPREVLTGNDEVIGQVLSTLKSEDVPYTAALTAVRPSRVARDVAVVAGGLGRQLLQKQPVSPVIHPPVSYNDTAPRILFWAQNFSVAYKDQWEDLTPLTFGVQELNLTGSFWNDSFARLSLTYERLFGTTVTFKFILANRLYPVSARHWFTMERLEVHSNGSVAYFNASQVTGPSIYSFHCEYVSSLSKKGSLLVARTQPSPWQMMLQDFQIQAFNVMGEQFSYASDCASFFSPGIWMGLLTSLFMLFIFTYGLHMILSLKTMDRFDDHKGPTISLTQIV
Sequence of UniProt Q9UBL3 (Q9UBL3 whole entry, looked up): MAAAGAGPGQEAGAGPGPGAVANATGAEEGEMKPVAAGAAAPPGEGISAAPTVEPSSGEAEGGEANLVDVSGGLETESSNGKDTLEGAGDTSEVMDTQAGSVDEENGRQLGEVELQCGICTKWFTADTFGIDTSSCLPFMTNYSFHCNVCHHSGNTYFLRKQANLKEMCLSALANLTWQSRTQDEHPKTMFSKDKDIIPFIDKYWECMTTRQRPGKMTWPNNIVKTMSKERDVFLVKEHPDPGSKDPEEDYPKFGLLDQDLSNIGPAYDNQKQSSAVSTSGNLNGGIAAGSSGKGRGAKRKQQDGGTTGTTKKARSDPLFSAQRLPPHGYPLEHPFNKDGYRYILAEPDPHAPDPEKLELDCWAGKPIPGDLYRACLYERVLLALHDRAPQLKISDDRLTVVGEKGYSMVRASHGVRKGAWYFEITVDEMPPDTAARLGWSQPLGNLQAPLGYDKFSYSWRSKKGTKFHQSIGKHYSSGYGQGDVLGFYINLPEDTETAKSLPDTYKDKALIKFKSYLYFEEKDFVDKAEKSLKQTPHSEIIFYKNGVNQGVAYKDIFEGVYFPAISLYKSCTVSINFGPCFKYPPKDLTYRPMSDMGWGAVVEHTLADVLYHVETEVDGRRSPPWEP
Sequence of UniProt Q8WUW1 (Q8WUW1 whole entry, looked up): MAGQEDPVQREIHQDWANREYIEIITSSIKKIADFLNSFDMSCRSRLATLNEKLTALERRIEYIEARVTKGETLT
Sequence of UniProt P54709 (P54709 whole entry, looked up): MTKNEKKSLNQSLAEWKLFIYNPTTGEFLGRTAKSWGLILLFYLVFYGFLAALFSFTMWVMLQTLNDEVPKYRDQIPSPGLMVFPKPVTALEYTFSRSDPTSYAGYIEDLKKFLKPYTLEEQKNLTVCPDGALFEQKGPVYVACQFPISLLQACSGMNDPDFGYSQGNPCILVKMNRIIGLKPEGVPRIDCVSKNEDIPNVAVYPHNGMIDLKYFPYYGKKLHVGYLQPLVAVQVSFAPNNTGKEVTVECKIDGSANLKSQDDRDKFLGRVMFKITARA
Sequence of UniProt P30043 (P30043 whole entry, looked up): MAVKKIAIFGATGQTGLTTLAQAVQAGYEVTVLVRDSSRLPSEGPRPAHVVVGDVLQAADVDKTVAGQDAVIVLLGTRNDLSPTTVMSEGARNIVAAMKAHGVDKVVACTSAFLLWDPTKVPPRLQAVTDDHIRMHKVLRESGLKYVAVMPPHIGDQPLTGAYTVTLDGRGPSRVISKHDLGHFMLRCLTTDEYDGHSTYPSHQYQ
Sequence of UniProt O95433 (O95433 whole entry, looked up): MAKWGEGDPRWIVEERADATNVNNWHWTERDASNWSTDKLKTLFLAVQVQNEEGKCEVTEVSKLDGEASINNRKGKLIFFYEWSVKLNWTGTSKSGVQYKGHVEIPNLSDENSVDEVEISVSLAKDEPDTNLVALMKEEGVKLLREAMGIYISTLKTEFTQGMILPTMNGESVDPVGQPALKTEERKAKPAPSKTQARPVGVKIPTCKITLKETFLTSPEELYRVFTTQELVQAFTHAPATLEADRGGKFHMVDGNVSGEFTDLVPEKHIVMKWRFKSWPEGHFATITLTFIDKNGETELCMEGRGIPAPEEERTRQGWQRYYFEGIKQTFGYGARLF

| Target | log2 fold change |
| --- | --- |
| ACSL5 isoform 3 (UniProt Q9ULC5) | -0.316 (inactive) |
| ADK (UniProt P55263) | 0.112 (inactive) |
| ATP1B3 (UniProt P54709) | 0.165 (inactive) |
| BCCIP isoform 2 (UniProt Q9P287) | 0.059 (inactive) |
| ANKZF1 (UniProt Q9H8Y5) | -0.349 (inactive) |
| BRD8 isoform 2 (UniProt Q9H0E9) | 0.061 (inactive) |
| ALDH18A1 (UniProt P54886) | 0.164 (inactive) |
| AARSD1 isoform 3 (UniProt Q9BTE6) | 0.067 (inactive) |
| BRK1 isoform 2 (UniProt Q8WUW1) | 0.18 (inactive) |
| BST2 (UniProt Q10589) | -0.078 (inactive) |
| ATP6V1H (UniProt Q9UI12) | -0.089 (inactive) |
| ACACB (UniProt O00763) | -0.188 (inactive) |
| AHSA1 (UniProt O95433) | -0.003 (inactive) |
| ARL6IP4 (UniProt Q66PJ3) | -0.051 (inactive) |
| ABITRAM (UniProt Q9NX38) | 0.108 (inactive) |
| ABCC5 (UniProt O15440) | -0.071 (inactive) |
| BCAP29 isoform 2 (UniProt Q9UHQ4) | -0.245 (active) |
| ASH2L (UniProt Q9UBL3) | 0.036 (inactive) |

| Target | log2 fold change |
| --- | --- |
| ALG5 (UniProt Q9Y673) | 0.001 (inactive) |
| BCL9L (UniProt Q86UU0) | 0.025 (inactive) |
| APPL1 (UniProt Q9UKG1) | -0.098 (inactive) |
| AFDN isoform 5 (UniProt P55196) | -0.002 (inactive) |
| ALDH9A1 isoform 3 (UniProt P49189) | 0.006 (inactive) |
| ACSL1 (UniProt P33121) | -0.246 (active) |
| ACADM isoform 2 (UniProt P11310) | 0.052 (inactive) |
| AKR1C2 (UniProt P52895) | 0.077 (inactive) |
| ALG3 (UniProt Q92685) | -0.086 (inactive) |
| AKR1C3 (UniProt P42330) | 0.371 (inactive) |
| ARL6IP6 (UniProt Q8N6S5) | 0.175 (inactive) |
| AK6 (UniProt Q9Y3D8) | -0.085 (inactive) |
| APOB (UniProt P04114) | -0.55 (active) |
| BLVRB (UniProt P30043) | -0.012 (inactive) |
| ATP6AP1 (UniProt Q15904) | -0.317 (active) |
| ATP1A4 (UniProt Q13733) | 0.032 (inactive) |
| ARF4 (UniProt P18085) | 0.254 (active) |
| BZW1 isoform 3 (UniProt Q7L1Q6) | -0.209 (inactive) |
